# Bioassay records as filed in PubChem.
# SKKanGAS inh = S. pyogenes SKKanGAS growth inhibitors in kanamycin, primary screen, streptokinase expression inhibitor project, SKKanGAS strain, BacTiter-Glo luminescence; AID 1662, 2009; actives 1.3% (n = 300,000); 6 h; inhibition, % at 7.5 µM;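 active means mean replicate score, as percent of positive control median, at least 50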;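 further: strain carries kanamycin resistance gene driven by streptokinase promoter and grows in 40 µg/ml kanamycin; loss of luminescence reflects streptokinase promoter inhibition or plain growth inhibition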
# tim10-1 inh = growth inhibitors of tim10-1 mutant yeast, primary screen, luminescence, uHTS. AID 463190, 2010. actives 2.2% (n = 330,000). S. cerevisiae tim10-1 ts strain growth, BacTiter-Glo, 24 h. inhibition, % at 20 µM;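 active means inhibition of at least 40%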;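 further: mutant grown at 25 °C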
# PfHsp90 set2 = growth inhibition of PfHsp90-expressing yeast, primary screen, antimalarial PfHsp90 inhibitor project, S. cerevisiae, BacTiter-Glo luminescence, single point, set 2. inhibition, % at 9.4 µM. BacTiter-Glo ATP, 48 h; yeast lacking PDR1 and PDR3 efflux regulators. actives 0.32% (n = 310,000). AID 504621, 2011;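 active means every replicate shows inhibition above about 80%, whatever the replicate mean, limit read from the data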
# tim23-1 inh = growth inhibitors of tim23-1 mutant yeast, primary screen, luminescence, uHTS; S. cerevisiae tim23-1 growth, BacTiter-Glo luminescence, 24 h; inhibition, % at 20 µM; actives 1.3% (n = 330,000); AID 463212, 2010;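 active means growth inhibition of the mutant yeast at or above 50%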;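 further: temperature-sensitive mutant grown at 25 °C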
# TIM10 inh = growth inhibitors of isogenic TIM10 control yeast, primary screen, counter-screen for tim10-1 yeast inhibitor project, luminescence, uHTS | S. cerevisiae TIM10 strain growth, BacTiter-Glo luminescence, 24 h | inhibition, % at 10 µM | actives 1.4% (n = 330,000);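 active means inhibition of 40% or more at the single tested concentration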;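 further: wild-type TIM10 isogenic control strain grown at permissive 25 °C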
# Calb FLC = C. albicans growth inhibition with fluconazole, primary screen, CaCi-2 strain, Alamar Blue fluorescence. C. albicans CaCi-2 (fluconazole-resistant clinical isolate) + fluconazole, 48 h. growth inhibition, % (no concentration beside the values). actives 0.57% (n = 300,000). AID 1979, 2009;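 active means growth inhibition above about 58% in most replicates, limit read from the data, passing the limit was not always enough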;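 further: all wells also contain fluconazole at 8 µg/ml as a sub-toxic cotreatment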
# tim10-1 confirm = growth inhibitors of tim10-1 mutant yeast, confirmation, single concentration, luminescence, S. cerevisiae. shares compounds with tim10-1 inh. S. cerevisiae tim10-1 ts strain growth, BacTiter-Glo, 24 h. inhibition, % at 20 µM. actives 56% (n = 7,400);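 active means inhibition of yeast growth at or above a set limit in either of two repeat tests at 20 µM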;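 further: tim10-1 mutant grown at permissive 25 °C to find synthetic lethal compounds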
# TIM10 conf = growth inhibitors of wild-type TIM10 yeast, confirmation, counter-screen for tim10-1 synthetic lethality project, single concentration, luminescence, S. cerevisiae; S. cerevisiae tim10 strain growth, BacTiter-Glo luminescence, 24 h; inhibition, % at 10 µM; shares compounds with TIM10 inh; AID 463215, 2010; actives 63% (n = 4,600);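 active means inhibition of yeast growth at or above a set limit in either of two replicates at 10 µM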; further: this counterscreen used the strain with wild-type TIM10
# Numbers stand for hits; 0 = inactive; ? = inconclusive; - = not tested or not shown. In the library only some 4.7% were active in any assay of this set; here they are far more common.
SMILES,SKKanGAS inh,tim10-1 inh,PfHsp90 set2,tim23-1 inh,TIM10 inh,Calb FLC,tim10-1 confirm,TIM10 conf
O=C(NC1CCCCC1)C(Cc1ccccc1)N1C(=O)C2C3CCC(C3)C2C1=O (stereo not given),0,0,0,0,0,0,-,-
Cc1ccc2cc(C)c(N3CCN(c4ccccn4)CC3)nc2c1,0,52.6,0,0,43.1,0,33.6,38.2
O=[N+]([O-])c1cc(Br)ccc1NS(=O)(=O)c1ccccc1,-,-,0,-,-,-,-,-
CCN(CC)S(=O)(=O)c1ccc(NC(=O)CSc2nnc(-c3cccc(OC)c3)n2C)cc1,0,0,0,0,0,?,-,-
Cc1cc(/C(N)=N/OC(=O)c2ccccc2Cl)no1,0,0,0,0,0,0,-,-
O=C(Nc1ccc2nc(-c3ccco3)[nH]c2c1)c1cccs1,0,0,0,0,66,0,0,0
O=C1NC(=S)N(c2cccc(Cl)c2)C12CCCCC2,0,0,0,0,44.3,0,-,0
O=C(COc1coc(CN2CCCc3ccccc32)cc1=O)Nc1ccccc1,0,0,0,0,0,0,-,-
C/C(=C/c1ccccc1)C(=O)N1CCN(c2ccc(F)cc2)CC1,0,0,0,0,0,0,-,-
O=C(OCC(=O)N(C1CCCCC1)C1CCCCC1)c1cnccn1,0,0,0,0,0,0,-,-
C/C(CC(=O)Nc1cccc(Cl)c1Cl)=N\NC(=O)c1ccccc1Br,0,0,0,0,0,0,-,-
Cc1ncc(CO)c(/C=N/NC(=S)Nc2ccc(Cl)c(Cl)c2)c1O,66.4,51.1,0,0,91.5,110.5,33.3,37.5
O=C(Cn1cnc2cc([N+](=O)[O-])ccc2c1=O)NCc1ccccc1,0,0,-,0,0,0,-,-
NC(=O)/C=C\C(=O)Nc1cccc(C(F)(F)F)c1,0,60.6,97.2,0,55.8,0,54.9,66.2
CCOc1ccc(C2C(C(=O)c3ccc(C)o3)=C(O)C(=O)N2c2nc(C)c(C(=O)OC)s2)cc1 (stereo not given),0,0,0,0,0,0,-,-
O=C1/C(=C\c2ccc(O)c(O)c2)SC(=S)N1Cc1ccccc1,0,0,122,0,50,0,-,56
Cc1ccc(CNC(=O)c2nn(C)c(C)c2[N+](=O)[O-])cc1,0,0,0,0,0,0,-,-
N/C(=N\OC(=O)CC1CCCCC1)c1cccc(Br)c1,0,62,0,0,73,-,67,62
Cc1cccc(C)c1NC(=S)Nc1ccc(Cl)c(Cl)c1,0,47,0,0,52,0,38,48
CC(=O)Nc1ccc2nc(-c3ccco3)[nH]c2c1,0,0,0,0,0,0,-,-
O=C(N/C(=C\c1ccc(Br)cc1)C(=O)N1CCOCC1)c1ccc([N+](=O)[O-])cc1,0,0,0,0,0,0,-,-
CC12CCC(=O)N1C(C(=O)Nc1cccc(F)c1)CS2 (stereo not given),0,0,0,0,0,0,-,-
Cc1cc(C(F)F)n2nc(C(=O)Nc3sc4c(c3C#N)CCC(C)C4)nc2n1 (stereo not given),0,57,-,0,42,0,48,42
O=C(Nc1ccc(F)cc1)c1cccc2c1C(=O)N(Cc1ccccn1)C2,-,68,0,0,44,-,65,0
Fc1ccc(-n2c(-c3ccco3)nc3nc4ccccc4nc32)cc1,0,0,0,0,0,-,-,-
SMILES,SKKanGAS inh,tim10-1 inh,PfHsp90 set2,tim23-1 inh,TIM10 inh,Calb FLC,tim10-1 confirm,TIM10 conf
CCOC(=O)c1cnc2c(Cl)c(Cl)ccc2c1NCCN1CCOCC1,0,0,0,0,0,0,-,-
CC(OC(=O)c1cccc(N(C)C)c1)C(=O)N1CCc2ccccc2C1 (stereo not given),-,0,0,0,0,-,-,-
Nc1nnn(CC(=O)N/N=C/c2cccc(Cl)c2)n1,0,0,0,0,0,0,-,-
C[C@@H]1CC=C[C@H]2[C@H]1C(=O)N(Cc1ccccc1)[C@H]2c1ccc2ccccc2c1,0,45.6,0,0,47.9,0,47.0,47.2
CCC(Oc1ccc(F)cc1)C(=O)N1CCCCCCC1 (stereo not given),0,0,0,0,0,0,-,-
COc1cccc(-c2nn3c(-c4ccco4)nnc3s2)c1,0,52,0,0,47,0,55,0
CCCOc1ccc(C(=O)C(CN2CCOCC2)c2ccccc2)cc1 (stereo not given),0,46,0,0,50,0,46,0
Cc1cc(C)nc(SCc2cc(=O)c(OC(=O)c3ccco3)co2)n1,0,0,0,0,42.0,0,-,37.0
CCOc1ccc(N(C(=O)c2cnccn2)C(C(=O)NC2CCCCC2)c2ccc(O)cc2)cc1 (stereo not given),0,0,0,0,83.7,0,-,0
Cc1cccc(C)c1-n1c(C)cc(/C=N/NC(=O)CSc2ncccn2)c1C,0,0,0,0,0,0,-,-
NC(=O)/C(=N\OC(=O)c1ccco1)c1nc(-c2ccc(Br)cc2)cs1,0,43,0,0,46,0,40,43
CCC(=O)N1CCc2cc(S(=O)(=O)N3CCN(c4ccccn4)CC3)ccc21,0,42.8,0,0,43.8,0,37.2,0
c1ccc2c(c1)ncn2CCOCCOCCn1cnc2ccccc21,0,0,0,0,0,0,-,-
Cc1cc(N(C)Cc2ccccc2)nc2cc(O)ccc12,0,0,0,0,0,0,-,-
CCC1CCCCN1S(=O)(=O)c1ccc2c(c1)CCN2C(=O)C1CCC1 (stereo not given),0,55,0,0,56,0,45,50
COc1ccc(-c2ccnc3nc(N4CCN(c5ccccc5)CC4)nn23)cc1,0,43,-,0,47,0,36,0
Cc1cccn2cc(-c3ccc(S(=O)(=O)N4CCCCC4)cc3)nc12,0,62,0,0,48,0,70,63
